Assay results published in the antibiotic and cytotoxicity screens of Wong et al. (2023).
Out of some 39,000 compounds screened, about 3,300 (8.5%) were called active. Only a selection was taken, and actives are over-represented in it overall.

What follows are molecules tested on HepG2 (assay: cytotoxicity call (relative viability < 0.9)). Details: 10 µM.

With CC(C)NC(=O)Nc1ccc2c(c1)CC(=O)N([C@@H](C)CO)C[C@H](C)[C@@H](CN(C)S(=O)(=O)c1ccccc1)O2 as the molecule, how does the cytotoxicity call read?
Its cytotoxicity call is “inactive”.

Which cytotoxicity call does the source give for COc1ccc2c3c(n(c2c1)C)[C@H](CO)N(C[C@]13CCN(CC1)C(=O)c1ccccc1F)C(=O)Nc1ccccc1F here?
The cytotoxicity call was “inactive”.

With C[C@H](CO)N1C[C@H](C)[C@@H](CN(C)C(=O)Nc2ccc(F)cc2)Oc2c(NC(=O)Nc3cccc4ccccc34)cccc2C1=O as the molecule, how does the cytotoxicity call read?
The cytotoxicity call was “inactive”.

With C[C@H](CO)N1C[C@H](C)[C@H](CN(C)C(=O)NC2CCCCC2)OCCCC[C@H](C)Oc2ccc(NS(=O)(=O)c3ccccc3)cc2C1=O as the molecule, how does the cytotoxicity call read?
The cytotoxicity call was “active”.

With COc1ccc(CN(C)C[C@@H]2Oc3c(NC(=O)CCCCCC(=O)Nc4ccccc4N)cccc3C(=O)N([C@@H](C)CO)C[C@H]2C)cc1 as the molecule, how does the cytotoxicity call read?
The cytotoxicity call was “inactive”.

Which cytotoxicity call does the source give for C[C@@H]1CN([C@@H](C)CO)C(=O)Cc2cc(NC(=O)c3ccncc3)ccc2O[C@@H]1CN(C)Cc1ccc(Oc2ccccc2)cc1 here?
The cytotoxicity call was “active”.

Which cytotoxicity call does the source give for COc1ccc2c3c([nH]c2c1)[C@@H](CO)N(Cc1ccc(cc1)Cl)C[C@]13CCN(CC1)Cc1ccccc1 here?
The cytotoxicity call was “active”.

Which cytotoxicity call does the source give for C[C@@H]1CCCCO[C@@H](CN(C)C(=O)c2ccccc2)[C@@H](C)CN([C@H](C)CO)C(=O)c2cc(NC(=O)CCC(F)(F)F)ccc2O1 here?
The cytotoxicity call was “inactive”.

Which cytotoxicity call does the source give for O=C(O)c1cnns1 here?
The cytotoxicity call was “inactive”.

For C[C@H]1CN([C@@H](C)CO)C(=O)c2cc(NC(=O)Nc3ccccc3)ccc2O[C@@H]1CN(C)Cc1ccc(C(F)(F)F)cc1, which cytotoxicity call is on record?
Its cytotoxicity call is “active”.

How did the cytotoxicity call turn out when Cc1ccc(S(=O)(=O)Nc2ccc3c(c2)C(=O)N([C@H](C)CO)C[C@H](C)[C@H](CN(C)C(=O)c2ccccc2)OCCCC[C@@H](C)O3)cc1 was run?
Its cytotoxicity call is “inactive”.

C[C@@H]1CCCCO[C@H](CN(C)CC2CCCCC2)[C@H](C)CN([C@H](C)CO)C(=O)c2cc(NC(=O)Nc3ccccc3)ccc2O1 was tested. Which cytotoxicity call did it give?
The cytotoxicity call was “active”.

Which cytotoxicity call does the source give for Cc1noc(C)c1NC(=O)Nc1cccc2c1O[C@@H](CN(C)Cc1ccc(C(=O)Nc3ccccc3N)cc1)[C@@H](C)CN([C@H](C)CO)C2=O here?
Its cytotoxicity call is “inactive”.

Which cytotoxicity call does the source give for O=C(O)Cc1ccc(CO)cc1 here?
Its cytotoxicity call is “inactive”.

With CO[C@@H]1CN(C)C(=O)c2cc(NC(=O)Nc3ccccc3F)ccc2OC[C@H](C)N(CCC(F)(F)F)C[C@@H]1C as the molecule, how does the cytotoxicity call read?
Its cytotoxicity call is “inactive”.

With C=CCC[C@@H](Cc1ccc(F)cc1)C(=O)OC[C@@H](Cc1ccccc1)NC(=O)[C@H](CC=C)CC(=O)N(CCO)Cc1ccccc1 as the molecule, how does the cytotoxicity call read?
Its cytotoxicity call is “inactive”.

How did the cytotoxicity call turn out when O=C(Nc1ccc(C(F)(F)F)cc1)Nc1ccc2c(c1)[C@@H]1C[C@@H](CC(=O)N3CCc4ccccc4C3)O[C@H](CO)[C@@H]1O2 was run?
The cytotoxicity call was “active”.

With C[C@H](CO)N1C[C@H](C)[C@H](CN(C)C(=O)c2ccccc2)OCCCC[C@H](C)Oc2ccc(NC(=O)Nc3cccc4ccccc34)cc2C1=O as the molecule, how does the cytotoxicity call read?
The cytotoxicity call was “inactive”.

How did the cytotoxicity call turn out when CC(C)NC(=O)Nc1ccc2c(c1)CC(=O)N([C@H](C)CO)C[C@H](C)[C@H](CN(C)C(=O)NC1CCCCC1)O2 was run?
Its cytotoxicity call is “inactive”.

COc1ccc(NC(=O)Nc2cccc3c2O[C@H](CN(C)C(=O)Nc2cccc4ccccc24)[C@H](C)CN([C@@H](C)CO)C3=O)cc1 was tested. Which cytotoxicity call did it give?
The cytotoxicity call was “inactive”.

How did the cytotoxicity call turn out when COc1cccc(NC(=O)N(C)C[C@@H]2Oc3cc(C#Cc4ccncc4)ccc3S(=O)(=O)N([C@H](C)CO)C[C@@H]2C)c1 was run?
Its cytotoxicity call is “active”.

For COc1ccc(NC(=O)N(C)C[C@@H]2OCCCC[C@H](C)Oc3ccc(NS(=O)(=O)c4cccs4)cc3C(=O)N([C@@H](C)CO)C[C@@H]2C)cc1, which cytotoxicity call is on record?
Its cytotoxicity call is “inactive”.

Which cytotoxicity call does the source give for C[C@@H]1CCCCO[C@@H](CN(C)Cc2ccc(C(F)(F)F)cc2)[C@@H](C)CN([C@H](C)CO)C(=O)c2cc(NC(=O)NC3CCCCC3)ccc2O1 here?
The cytotoxicity call was “inactive”.

With C[C@@H]1CN([C@@H](C)CO)C(=O)c2cc(N(C)C)ccc2O[C@@H](C)CCCCO[C@H]1CN(C)Cc1ccc(C(F)(F)F)cc1 as the molecule, how does the cytotoxicity call read?
Its cytotoxicity call is “inactive”.

Which cytotoxicity call does the source give for Cc1noc(C)c1S(=O)(=O)Nc1ccc2c(c1)CC(=O)N([C@@H](C)CO)C[C@H](C)[C@@H](CN(C)S(=O)(=O)c1ccc(Cl)cc1)O2 here?
The cytotoxicity call was “inactive”.

C[C@@H]1CN([C@@H](C)CO)C(=O)c2cc(NC(=O)CCCN(C)C)ccc2O[C@@H]1CN(C)Cc1ccccc1 was tested. Which cytotoxicity call did it give?
Its cytotoxicity call is “inactive”.

C[C@@H]1CN([C@@H](C)CO)C(=O)Cc2cc(NC(=O)Cn3cnnn3)ccc2O[C@@H]1CN(C)Cc1ccc(-c2ccccc2)cc1 was tested. Which cytotoxicity call did it give?
The cytotoxicity call was “inactive”.

C[C@@H]1CCCCO[C@@H](CN(C)CC2CCCCC2)[C@H](C)CN([C@H](C)CO)C(=O)c2cc(NS(=O)(=O)c3cccs3)ccc2O1 was tested. Which cytotoxicity call did it give?
Its cytotoxicity call is “inactive”.

CC(C)NC(=O)N(C)C[C@H]1Oc2ccc(NS(=O)(=O)c3cccs3)cc2C(=O)N([C@H](C)CO)C[C@@H]1C was tested. Which cytotoxicity call did it give?
Its cytotoxicity call is “inactive”.

For COc1ccccc1-c1cccc(-c2nc(C(=O)N3CCCCC3)cc3c2[C@@H](CCO)N([S@](=O)C(C)(C)C)C3)c1, which cytotoxicity call is on record?
The cytotoxicity call was “inactive”.

Cc1ccc(S(=O)(=O)Nc2ccc3c(c2)C(=O)N([C@H](C)CO)C[C@@H](C)[C@H](CN(C)C(=O)Nc2cccc4ccccc24)OCCCC[C@H](C)O3)cc1 was tested. Which cytotoxicity call did it give?
The cytotoxicity call was “active”.

COc1cc(F)c(C(C)C)cc1-c1ccc(C(F)(F)F)cc1CN1C(=O)O[C@H](c2cc(C(F)(F)F)cc(C(F)(F)F)c2)[C@@H]1C was tested. Which cytotoxicity call did it give?
Its cytotoxicity call is “inactive”.

For COc1ccc(CNC(=O)C[C@H]2C[C@H]3c4cc(NS(=O)(=O)c5ccc(F)cc5)ccc4O[C@H]3[C@H](CO)O2)cc1, which cytotoxicity call is on record?
Its cytotoxicity call is “inactive”.

With C[C@@H]1CCCCO[C@H](CN(C)Cc2ccc3c(c2)OCO3)[C@@H](C)CN([C@@H](C)CO)C(=O)c2cc(NC(=O)CCC(F)(F)F)ccc2O1 as the molecule, how does the cytotoxicity call read?
The cytotoxicity call was “inactive”.

CC(=O)N[C@@H]1[C@@H](O)[C@H](O)[C@H](CO)O[C@@H]1O was tested. Which cytotoxicity call did it give?
The cytotoxicity call was “inactive”.

For Cc1noc(C)c1S(=O)(=O)N(C)C[C@@H]1OCCCC[C@H](C)Oc2ccc(NS(=O)(=O)c3cn(C)cn3)cc2C(=O)N([C@@H](C)CO)C[C@H]1C, which cytotoxicity call is on record?
Its cytotoxicity call is “inactive”.

C[C@@H]1CN([C@@H](C)CO)C(=O)c2cc(NS(=O)(=O)c3ccc(F)cc3)ccc2O[C@H]1CN(C)Cc1ccc(Oc2ccccc2)cc1 was tested. Which cytotoxicity call did it give?
The cytotoxicity call was “inactive”.

How did the cytotoxicity call turn out when COc1cccc(NC(=O)N[C@H]2C=C[C@@H](CC(=O)N3CCN(C)CC3)O[C@H]2CO)c1 was run?
The cytotoxicity call was “inactive”.

With COc1cccc(-c2ccc3c(c2)O[C@H](CN(C)Cc2cncnc2)[C@@H](C)CN([C@@H](C)CO)S3(=O)=O)c1 as the molecule, how does the cytotoxicity call read?
Its cytotoxicity call is “inactive”.

For CNC1C(OC2C(OC3C(O)C(O)C(NC(=N)N)C(O)C3NC(=N)N)OC(C)C2(O)C=O)OC(CO)C(O)C1O.O=S(=O)(O)O (centres undefined) [STREPTOMYCIN SULFATE [5mM; 10% aq DMSO + 5mM ethanolamine] ], which cytotoxicity call is on record?
The cytotoxicity call was “inactive”.

C[C@@H]1CN([C@H](C)CO)S(=O)(=O)c2ccc(C#Cc3ccc(F)cc3)cc2O[C@H]1CN(C)S(=O)(=O)c1ccc(F)cc1 was tested. Which cytotoxicity call did it give?
Its cytotoxicity call is “inactive”.

Cc1noc(C)c1S(=O)(=O)Nc1ccc2c(c1)C(=O)N([C@H](C)CO)C[C@@H](C)[C@H](CN(C)Cc1ccc(-c3ccccc3)cc1)O2 was tested. Which cytotoxicity call did it give?
Its cytotoxicity call is “inactive”.

How did the cytotoxicity call turn out when Cc1ccc(=O)n(-c2ccccc2)c1 was run?
Its cytotoxicity call is “inactive”.

Which cytotoxicity call does the source give for C[C@@H]1CN([C@@H](C)CO)C(=O)c2cc(NS(=O)(=O)c3ccc(F)cc3)ccc2O[C@@H](C)CCCCO[C@@H]1CN(C)C(=O)Nc1cccc2ccccc12 here?
Its cytotoxicity call is “inactive”.

With C[C@H]1CCCCO[C@@H](CN(C)CC2CCCCC2)[C@@H](C)CN([C@@H](C)CO)C(=O)c2cc(NS(=O)(=O)c3ccc(Cl)cc3)ccc2O1 as the molecule, how does the cytotoxicity call read?
The cytotoxicity call was “inactive”.

For Cc1noc(C)c1NC(=O)N(C)C[C@H]1OCCCC[C@@H](C)Oc2ccc(NS(=O)(=O)c3cccs3)cc2C(=O)N([C@@H](C)CO)C[C@@H]1C, which cytotoxicity call is on record?
Its cytotoxicity call is “inactive”.

With C[C@@H]1CN([C@@H](C)CO)C(=O)c2cccc(NS(=O)(=O)c3cn(C)cn3)c2O[C@H]1CN(C)C(=O)NC1CCCCC1 as the molecule, how does the cytotoxicity call read?
Its cytotoxicity call is “inactive”.

Which cytotoxicity call does the source give for C[C@@H]1CCCCO[C@@H](CN(C)Cc2ccccc2)[C@H](C)CN([C@H](C)CO)C(=O)c2cc(NC(=O)Nc3ccc(C(F)(F)F)cc3)ccc2O1 here?
The cytotoxicity call was “active”.

For C[C@H](CO)N1C[C@H](C)[C@@H](CN(C)C(=O)Nc2ccc3c(c2)OCO3)Oc2ccc(NC(=O)C3CC3)cc2CC1=O, which cytotoxicity call is on record?
Its cytotoxicity call is “inactive”.

With C[C@@H]1CN([C@@H](C)CO)C(=O)Cc2cc(NC(=O)C3CC3)ccc2O[C@H]1CN(C)Cc1ccc(Oc2ccccc2)cc1 as the molecule, how does the cytotoxicity call read?
The cytotoxicity call was “inactive”.

For Nc1nc(=O)c2nc(CNc3ccc(C(=O)N[C@@H](CCC(=O)O)C(=O)O)cc3)cnc2[nH]1, which cytotoxicity call is on record?
The cytotoxicity call was “inactive”.

For COc1cc(OC)c(NC(=O)Cn2c(=O)n(-c3ccc(CC(=O)NC[C@H]4CCCO4)cc3)c(=O)c3ccccc32)cc1Cl, which cytotoxicity call is on record?
Its cytotoxicity call is “inactive”.

Which cytotoxicity call does the source give for COc1cccc(NC(=O)N(C)C[C@H]2Oc3cc(C#Cc4ccncc4)ccc3S(=O)(=O)N([C@@H](C)CO)C[C@H]2C)c1 here?
Its cytotoxicity call is “active”.

Which cytotoxicity call does the source give for CC(C)CC#Cc1cnc2c(c1)C(=O)N([C@H](C)CO)C[C@@H](C)[C@@H](CN(C)S(=O)(=O)c1ccccc1)O2 here?
The cytotoxicity call was “inactive”.

For O=C(C[C@@H]1CC[C@H]2[C@@H](COC[C@H](O)CN2S(=O)(=O)c2ccccc2)O1)NCc1ccc(-c2ccccc2)cc1, which cytotoxicity call is on record?
The cytotoxicity call was “inactive”.

Which cytotoxicity call does the source give for C[C@@H]1CN([C@H](C)CO)C(=O)c2cc(NC(=O)NC3CCCCC3)ccc2O[C@@H](C)CCCCO[C@H]1CN(C)S(=O)(=O)c1ccc(Cl)cc1 here?
The cytotoxicity call was “active”.

With COc1ccc(NC(=O)N(C)C[C@@H]2Oc3ccc(NC(=O)C4CC4)cc3C(=O)N([C@H](C)CO)C[C@@H]2C)cc1 as the molecule, how does the cytotoxicity call read?
The cytotoxicity call was “inactive”.

Cc1ccc(S(=O)(=O)Nc2ccc3c(c2)C(=O)N([C@H](C)CO)C[C@@H](C)[C@H](CN(C)C(=O)C2CCCCC2)OCCCC[C@H](C)O3)cc1 was tested. Which cytotoxicity call did it give?
Its cytotoxicity call is “inactive”.

Which cytotoxicity call does the source give for CN(C)CC(=O)N1CC(=O)N2[C@H](CO)[C@@H](c3ccc(C#Cc4cccnc4)cc3)[C@H]2C1 here?
Its cytotoxicity call is “inactive”.

With O=C(C[C@@H]1C[C@@H]2c3cc(NC(=O)c4ccc5c(c4)OCO5)ccc3O[C@@H]2[C@H](CO)O1)NCc1cccnc1 as the molecule, how does the cytotoxicity call read?
The cytotoxicity call was “inactive”.

For N=C(N)N1CCc2ccccc2C1.O=S(=O)(O)O, which cytotoxicity call is on record?
The cytotoxicity call was “inactive”.

How did the cytotoxicity call turn out when O=C(OC[C@H]1O[C@@H](OC(=O)c2cc(O)c(O)c(O)c2)[C@H](O)[C@@H](O)[C@@H]1O)c1cc(O)c(O)c(O)c1 was run?
The cytotoxicity call was “inactive”.

Which cytotoxicity call does the source give for C[C@@H]1CN([C@H](C)CO)C(=O)Cc2cc(NC(=O)Cc3ccccc3)ccc2O[C@H]1CN(C)Cc1ccc(C(F)(F)F)cc1 here?
The cytotoxicity call was “inactive”.

With C[C@@H]1CN([C@@H](C)CO)C(=O)c2cc(NC(=O)CCC(F)(F)F)ccc2O[C@@H](C)CCCCO[C@H]1CN(C)S(=O)(=O)c1ccc(F)cc1 as the molecule, how does the cytotoxicity call read?
The cytotoxicity call was “inactive”.
